The values that follow come from ChEMBL document CHEMBL4513216, “Probing the Open Global Health Chemical Diversity Library for Multistage-Active Starting Points for Next-Generation Antimalarials” (ACS Infect Dis, 2020).

About 8,600 (12%) of roughly 69,000 compounds showed an effect of 50% or more. What follows is part of a selection rich in strong results, with near analogues and random picks from the rest.

For this experiment, the system named is Plasmodium berghei. Put plainly: Screen against P. berghei liver stage (PbLuc), transformed with Luciferase, at 10uM. The format is functional, HepG2. To be noted: tested at 10 uM.
As for `Cc1cc(CN2CCc3nc(C)n(C)c(=O)c3CC2)[nH]n1`, the INHIBITION is recorded as 45.6%.
Regarding `CC(C)c1nnc2n1CCN(CC(=O)N1CCc3sccc3C1)C2`, the INHIBITION turned out to be -12.915%.
With `Cc1ncc2c(n1)CCN(CCCc1nc3ccccc3o1)C2` the figure was -65.2%; with `CCc1nsc(N2CCCN(C(=O)COc3ccccc3)CC2)n1`, 53.8%; with `Cc1ccc(S(=O)(=O)N(CC2CCOC2)C2CC2)cc1N(C)C` (stereo unspecified), 17.1%.
As for `CCn1ncc(CN2CCN(C(=O)Cn3cc(Br)c(C)n3)CC2)c1C`, the INHIBITION is 34%.
On to `CC(=O)N1CCCC2(CN(Cc3ccc(F)cc3)CCO2)C1` (stereo unspecified), for which the INHIBITION is listed as -0.813%.
In the case of `OC1(CNCCN2CCc3ccccc32)CNCCOC1` (stereo unspecified), the INHIBITION worked out at 36.1%.
Regarding `CC(C)n1cnnc1CN(C)Cc1cnc(-c2ccccn2)nc1`, the INHIBITION is recorded as -36.3%.
With `c1ccc(Cc2nnc(CN3CCCC(Cn4cncn4)C3)o2)cc1` (stereo unspecified) the figure was -15.3%; with `Cc1c[nH]c(CN2CCCn3nc(CNS(C)(=O)=O)cc3C2)n1`, 66.6%; with `CCOC(=O)C1CCCN(c2nccc(-n3nc(C)cc3C)n2)C1` (stereo unspecified), 1.74%.
Take `Cc1nc2[nH]cnc(NCCN3CCOCC3)c-2n1`: the INHIBITION is 36.8%.
In the case of `COC(=O)C1CCN(C(=O)Cn2ccc(-c3ccc(F)cc3)n2)CC1`, the INHIBITION stood at -36.4%.
With `CC(C)NC(=O)N1CC[C@H]2[C@H]1CCN2c1ncccn1` the figure was -44.2%; with `Cc1ccc(C(=O)NC2CCN(Cc3nc(C(C)C)no3)CC2)s1`, 13.8%; with `CSc1nccc(N2C[C@H]3CC[C@@H](C2)N(CC2CCC2)C3=O)n1`, 22.3%.
For `O=C(Cc1ccccc1)N1CCC2(CC1)CN(c1ncccn1)CCO2`, the INHIBITION was found to be 50.9%.
`NC(=O)[C@@H]1CCCN1C(=O)c1cn(C/C=C/c2ccccc2)nn1`: the INHIBITION is listed as 57.1%.
With `O=C(CN1CCCCC1)Nc1ncc(Br)cc1Br` the figure was 27.8%.
With `CCC(CO)n1cnc2scc(C)c2c1=O` (stereo unspecified) the figure was 1.19%; with `O=C(NCc1ccc2c(c1)OCO2)[C@@H]1C=CCN1c1ncccn1`, -0.232%; with `Cc1ccnc(C2CN(Cc3cnn(-c4ccccc4C(=O)O)c3)C2)n1`, 14.5375%.
As for `CN(C)S(=O)(=O)c1ccc(=O)n(CC2CCCO2)c1` (stereo unspecified), the INHIBITION is given as -28.9%.
With `O=C(NCc1ccc(Br)c(F)c1)Nc1cn[nH]c1` the figure was 4.97%; with `CN1CCCC(CCC(=O)NCCCn2ncc3ccccc32)C1` (stereo unspecified), 17%.
For `CC(=O)Nc1cccc(OCCNC(=O)N(C)Cc2ccncc2)c1`, the INHIBITION amounted to 57.7%.
As to `COC[C@@]12CCO[C@@H]1CCN(Cc1ccccc1OC)C2`, the INHIBITION came to 51.2%.
With `CCc1nc(C)ncc1C(=O)N1CC(=O)N(C)c2ccccc21` the figure was 28.7%; with `CCn1nnc2c1C(COCCN(C)C)CN(c1nncs1)C2` (stereo unspecified), 57.1%.
With `CCOC(=O)CCCc1ccc2c(c1)CC(=O)N2`, the INHIBITION is 3.4%.
For `CCc1nnc2n1CCN(C(=O)c1ccc(-c3ccco3)[nH]c1=O)C2`, the INHIBITION amounted to -19.6%.
As to `CCOc1cc(CNC(=O)NC2CC=CC2)ccc1OC(F)F`, the INHIBITION is listed as 23.9%.
`O=C(NCc1nnc2n1CCC2)N1CCC2(CCCCC2)CC1`: the INHIBITION is reported as 75.7%.
With `CC1CN(Cc2noc(C3CC3)n2)CCN1Cc1nccn1C` (stereo unspecified) the figure was 55.9%.
With `Cc1[nH]ccc1C(=O)N1C[C@@H]2CC[C@H]1CN(S(=O)(=O)N(C)C)C2` the figure was 21.5%.
On to `CC(C)N1CCOC(CC(=O)N2CC(c3ccncc3)C2)C1` (stereo unspecified), for which the INHIBITION stood at 31.2%.
On to `CC(C)N1CCc2c(c(COc3cncnc3)nn2CC2CC2)C1`, for which the INHIBITION came out at 2.4%.
For the molecule `Cc1ccoc1C(=O)N1CC[C@@H]2CN(C3CCOCC3)CCO[C@@H]2C1`, the INHIBITION is listed as 4.98%.
With `COc1ccc(F)cc1C(=O)N(C)Cc1cc(C)on1` the figure was 35.7%; with `CN(C(=O)c1cccn1C)C1CCC(NC(=O)OC(C)(C)C)CC1` (stereo unspecified), 22.3%.
As to `COc1cc(N2CCC3(C2)CN(c2cccnc2)C(=O)CN3C)ncn1` (stereo unspecified), the INHIBITION was 30.3%.
With `CCCc1nc(N2CCN(Cc3ccccn3)CC2)c2cnn(C)c2n1` the figure was 27.6%; with `O=C(NCc1cccnc1)c1cn(CCc2ccccc2)nn1`, 12.9%.
`Cn1cc(CCC(=O)N2C[C@H]3CC[C@@H](C2)N(Cc2ccccn2)C3)cn1`: the INHIBITION is given as 6.11%.
As to `CN(c1ccc(Cl)c(C(=O)NCCCN2CCOCC2)c1)S(C)(=O)=O`, the INHIBITION is 63.3%.
As for `CCN1CCC2(CN(C(C)=O)CC23CCN(CC2CC2)CC3)C1=O` (stereo unspecified), the INHIBITION is listed as -23.3%.
Take `Cn1cnc(S(=O)(=O)N2C[C@H]3CC[C@@H](C2)N(Cc2ccccn2)C3)c1`: the INHIBITION is 20.9%.
Regarding `CCC(C)c1csc(NC(=O)Cc2csc(-c3nnc[nH]3)n2)n1` (stereo unspecified), the INHIBITION was found to be 93.4%.
As for `Cc1ocnc1C(=O)N1CC[C@@]2(O)CCN(C(=O)N3CCCC3)C[C@H]2C1`, the INHIBITION was 36.5%.
Turning to `Cn1cccc1C(=O)NCc1cn2c(n1)CN(CC1CCOCC1)CC2`, the INHIBITION is -4.88%.
Regarding `C[C@@H](NCc1cccc(Cl)c1)c1onc(-c2ccc(F)cc2)c1C(=O)O`, the INHIBITION was -3.58%.
On to `CC(C)n1[nH]c(=O)c2c1NC(=O)CC2c1ccc(C#N)cc1` (stereo unspecified), for which the INHIBITION is on record as -1.04%.
Take `CCc1nnc(CN2CCCC(Cn3nc(C)nc3C)C2)o1` (stereo unspecified): the INHIBITION is 44.9%.
With `Cc1c(COC(C)C)cccc1NC(=O)N1CCCC(CO)C1` (stereo unspecified) the figure was 49.1%; with `C[C@@H]1CN(Cc2cc(C3CCCCC3)no2)CC[C@]1(C)O`, 61.1%.
